The panel holds about 83,000 compounds, 20% with a hit somewhere; the sample as a whole holds those more often.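 Note: values are percent growth. 100 is the growth of untreated cells, values between 100 and 0 indicate rising inhibition; between -100 and 0 indicates cell death.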 Active and inactive are the calls of the source.

The subject of the assay is NCI-H460 lung. As to the kind of experiment: NCI-60 one-dose screen, 48 h (100 = growth as untreated, 0 = no growth, -100 = all killed). Conditions: 10 µM unless noted. As for the experimental part: Growth inhibition of the NCI-H460 human Non-Small Cell Lung tumor cell line is measured as a screen for anti-cancer activity. Cells are grown in 96 well plates and exposed to the test compound for 48 hours. Compounds are tested at a single concentration, which is 10^-5 M for most compounds. The reported endpoint is percent growth (GI% or GIPRCNT), where numbers from 0 - 100% represent growth inhibition, and numbers from -100% - 0 represent cell death. For example, a value of 40 represents 60% growth inhibition. A value of 0 means no net growth occurred over the course of the experiment. A value of -40 indicates 40% of cells at the beginning of the experiment died by the end of the experiment. A value of -100 means all cells are dead at the end of the experiment.
NCI-60 Human Tumor Cell Lines Screen was performed using the standard one-dose NCI protocol, which is described in more detail at https://dtp.cancer.gov/discovery_development/nci-60/default.htm.
Compounds with GIPRCNT values below 10 were considered active. Activity score was based on GIPRCNT using the following formula: […]
Score is 0 for GIPRCNT values of 100 or above, 50 for GIPRCNT values of 0, and 100 for GIPRCNT values of -100.
In the case of `C=C1C(=O)O[C@H]2[C@H]1CC/C(CNC(=O)Cc1c[nH]c3ccccc13)=C\CC[C@@]1(C)O[C@@H]21`, the growth is 29.6% (inactive).

As to `Clc1ccc(-c2nc(C(Cl)Cl)nc3cc(-c4ccccc4)nn23)cc1`, the growth was -54.6% (active).

As to `C=C1SC(=Nc2ccccc2Cl)N(C(=O)c2sc3ccccc3c2Cl)C1(C)C`, the growth was 15.1% (inactive).

`CCn1cc(C(=O)N/N=C/c2cccc(F)c2)c(=O)c2cc(F)c(N3CCNC(C)C3)c(F)c21` (stereo not given): the growth is -79% (active).

For the molecule `CS(=O)(=O)Nc1cc(-c2ccc3ncnc(Nc4ccc5c(cnn5Cc5ccncc5)c4)c3c2)cnc1Cl`, the growth is 97.2% (inactive).

As to `CN(C)Cc1cc(C(C)(C)C)cc(Br)c1O`, the growth is 86.5% (inactive).

For the molecule `C#CCOc1cccc(Nc2ncnc3cc(NC(=O)CCl)ccc23)c1`, the growth was -55.3% (active).

With `CCn1cc(C(=O)N/N=C/c2ccccc2)c(=O)c2cc(F)c(N3CCNC(C)C3)c(F)c21` (stereo not given), the growth was -73% (active).

Consider `O=C(Cn1nc(-c2cccc3ccccc23)ccc1=O)NCc1cccc(Cl)c1`, for which the growth was 32.2% [50 µM] (inactive).

As to `Cc1oc(-c2ccc(Cl)cc2)nc1C1=NN(C(=O)c2ccncc2)C(c2ccccc2)C1` (stereo not given), the growth is 98.6% (inactive).

As to `COC1C(O)CC(OC2CC(OC3CC(O[C@@H]4C(=O)c5c(cc6cc(OC7CC(OC8CC(O)C(O)C(C)O8)C(O)C(C)O7)c(C)c(O)c6c5O)CC4[C@H](OC)[C@@H](O)C(C)=O)OC(C)C3O)OC(C)C2O)OC1C` (stereo not given in full), the growth is 7.99% (active).

Turning to `COc1ccc(/C=N/Nc2c3ccccc3nc3ccccc23)cc1`, the growth was 99.5% (inactive).

For the molecule `O=C(NNc1nc2cc(F)ccc2n2c(CN3CCOCC3)ccc12)c1ccccc1`, the growth was 0.156% (active).

As to `O=C(C1=Cc2cc3ccccc3n2Cc2cnnn21)c1ccc(F)cc1`, the growth was 106% (inactive).

Turning to `CC1=C2[C@@H](CC1)[C@]1(C)O[C@@](C3CCNCC3)(C[C@H]1OC(=O)CO)[C@H]2OC(=O)/C=C/c1ccccc1`, the growth is 94.1% (inactive).

With `O=C(/C=C/c1ccccc1)N(C1CCCCC1)C1CCCCC1`, the growth was 86.8% (inactive).

Take `Fc1cc2[nH]ncc2c2c3c(c(-c4cn[nH]c4C(F)(F)F)nc12)CCCC3`: the growth was 2.41% (active).

In the case of `C=C(C)[C@@H]1CC[C@]2(C(=O)N3CCNCC3)CC[C@]3(C)[C@H](CC[C@@H]4[C@@](C)(CCC(=O)N5CCNCC5)[C@H](C(=C)C)CC[C@]43C)[C@@H]12`, the growth is 8.8% (active).

In the case of `Cc1[nH]c(C(=O)Nc2ccccc2OC2CCN(CCN3CCOCC3)CC2)c(Cl)c1Cl`, the growth is 108% (inactive).

Consider `COCCOC(C)C(/C=N/NC(N)=S)=N/NC(N)=S` (stereo not given), for which the growth is 85.8% (inactive).

Turning to `CC1=C2CC/C(C)=C/CC[C@]3(C)O[C@H]3CC/C(C)=C/[C@H]2OC1`, the growth is 107% (inactive).

Regarding `CNC(=O)c1cc(Oc2ccc3c(c2)sc2nc(-c4ccc(NC(=O)[C@@H](NC(=O)OC)C(C)C)cc4)cn23)ccn1`, the growth is 87.6% (inactive).

Consider `COCCn1cc(-c2nc(-c3cn(CCOC)c4ncccc34)cs2)c2cc(F)ccc21`, for which the growth was 49.7% (inactive).

Regarding `COc1ccc2c(c1)CC[C@@H]1[C@@H]2CC[C@]2(C)C3C(=CC(COC(C)=O)C4C(=O)N(c5ccc(Cl)cc5)C(=O)C43)C[C@@H]12` (stereo not given in full), the growth was 110% (inactive).

On to `O=S(=O)(N=C1C(Cl)=C(Cl)C(=NS(=O)(=O)c2ccccc2)C(Cl)=C1Cl)c1ccccc1`, for which the growth is 39.1% (inactive).

With `CC1SC(c2ccccc2O)N(NC(=O)CCC(=O)c2nc3ncccc3[nH]2)C1=O` (stereo not given), the growth is 103% (inactive).

In the case of `COc1ccccc1/C=C/C(=O)Nc1ccc(F)cc1`, the growth was 102% (inactive).

`COc1ccc(Nc2ncc(C#N)c(NCCCNC(=O)C3CCC3)n2)cc1`: the growth is 41.7% (inactive).

In the case of `COCCn1cc(-c2csc(-c3c[nH]c4ccccc34)n2)c2cccnc21`, the growth is 18.8% (inactive).

Regarding `O=C(Nc1ccc(Nc2ccncc2)cc1)c1ccc(Nc2ccnc3ccc([N+](=O)[O-])cc23)cc1`, the growth was 68.2% (inactive).

For the molecule `Cc1cccc(NC(=O)N/C(N)=N/c2nc3ccccc3s2)c1`, the growth was 17.6% (inactive).

Regarding `C=C1C(=O)O[C@@H]2C3C(=C(C)CC[C@@H]12)CC1O[C@]13C` (stereo not given in full), the growth is 101% [6.75 µM] (inactive).

On to `c1cc(OCCN2CCCCC2)ccc1CNc1ccc2nc(CCC3CCCCC3)[nH]c2c1`, for which the growth was 33.6% (inactive).

Regarding `CCOC(=O)C(CCN(C)C)c1ccccc1` (stereo not given), the growth is 105% (inactive).

Regarding `COc1cc(/C=C2\C(=O)N(CCCOc3cc(O)c4c(=O)cc(-c5ccccc5)oc4c3)c3ccccc32)cc(OC)c1O`, the growth was 89.4% (inactive).

Consider `Cc1ccc(C2CC(c3cccc(Nc4ccncc4)c3)=Nc3c(N)nc(N)nc3N2)cc1` (stereo not given), for which the growth was 23.1% (inactive).

For the molecule `CCCc1cc(=O)oc2c(C(=O)CC(C)C)c(O)c(CC=C(C)C)c(O)c12`, the growth is 15.8% (inactive).

For the molecule `Cn1cc(-c2csc(-c3cn(C)c4ccccc34)n2)c2cnccc21`, the growth was -46.2% (active).

Regarding `CCN1C(=O)N(CC)C2C1NN=c1s/c(=C\c3ccc(OC)cc3)c(=O)n12` (stereo not given), the growth was 4.22% (active).

With `CN(C)CCn1c(=O)c2ccccc2n2nc3ccccc3c12`, the growth is 70.4% (inactive).
